High-throughput results as filed in PubChem.
A selection: hits, their analogues and other compounds. The true share with any hit is near 7.6%.
SW480 rerep = A quantitative high throughput screen for small molecules that induce DNA re-replication in SW480 colon adenocarcinoma cells | SW480 DNA re-replication, Hoechst DNA content imaging, 48 h | Potency, µM (doses to about 46.1 µM), hits mostly activators | actives 1.8% (n = 340,000) | AID 624297, 2012; also: nearly all actives have a fitted effect of over 55% in size
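SW480 cells exposed to compounds for 48 hr at 37 C, 5% CO2, then Hoechst-stained 40 min. Nuclear DNA content imaged by fluorescence scanning (405 nm excitation, 500-530 nm emission); re-replication scored as increased high-intensity nuclei.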
KCNH2 3.1 inh = qHTS for Inhibitors of KCHN2 3.1: Mutant qHTS; U2OS KCNH2 3.1, thallium flux FluxOr; stronger effect = lower value; Potassium voltage-gated channel subfamily H member 2, brain isoform KCNH2 3.1 (human); AID 720553, 2013; actives 0.95% (n = 340,000); activity change, % (tested at about 1.8 µM);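 active = maximum activity change below -70%; inconclusive = maximum activity change from -70% to -50%; inactive = maximum activity change above -50%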;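 also: thallium influx rate constant from kinetic fluorescence after stimulation buffer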
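Normalized rate constant (relative to positive and negative DMSO controls) derived from a 2 min kinetic fluorescence read after stimulation; U2OS cells expressing the 3.1 isoform via virus at 1.77 x 10^8 /mL.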
KB-3-1 cytotox = qHTS assay for MDR1-selective chemotherapeutics: Primary screen using the parental adenocarcinoma cell KB-3-1 | KB-3-1 viability, CellTiter-Glo ATP luminescence, 72 h | Potency, µM (top dose mostly 46.1 µM), most hits filed as cytotoxic | actives 1.4% (n = 400,000) | AID 1347075, 2019; also: nearly all actives have a fitted effect of over 60% in size
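KB-3-1 cells, DMEM (no phenol red) + 10% FBS; compound by pin transfer, 72 h, 37 °C. Readout: CellTiter-Glo luminescence after 10 min. Data normalized, curve-fitted.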
KCNH2 WT inh = qHTS for Inhibitors of KCHN2 3.1: Wildtype qHTS | Voltage-gated inwardly rectifying potassium channel KCNH2 (Homo sapiens), Q12809 | actives 0.37% (n = 340,000) | activity change, % at 1.84 µM | U2OS, BacMam KCNH2, thallium flux FluxOr; stronger effect = lower value;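 active = maximum activity change below -70%; inconclusive = maximum activity change between -70% and -50%; inactive = maximum activity change above -50%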
Target sequence (Q12809 whole entry, looked up): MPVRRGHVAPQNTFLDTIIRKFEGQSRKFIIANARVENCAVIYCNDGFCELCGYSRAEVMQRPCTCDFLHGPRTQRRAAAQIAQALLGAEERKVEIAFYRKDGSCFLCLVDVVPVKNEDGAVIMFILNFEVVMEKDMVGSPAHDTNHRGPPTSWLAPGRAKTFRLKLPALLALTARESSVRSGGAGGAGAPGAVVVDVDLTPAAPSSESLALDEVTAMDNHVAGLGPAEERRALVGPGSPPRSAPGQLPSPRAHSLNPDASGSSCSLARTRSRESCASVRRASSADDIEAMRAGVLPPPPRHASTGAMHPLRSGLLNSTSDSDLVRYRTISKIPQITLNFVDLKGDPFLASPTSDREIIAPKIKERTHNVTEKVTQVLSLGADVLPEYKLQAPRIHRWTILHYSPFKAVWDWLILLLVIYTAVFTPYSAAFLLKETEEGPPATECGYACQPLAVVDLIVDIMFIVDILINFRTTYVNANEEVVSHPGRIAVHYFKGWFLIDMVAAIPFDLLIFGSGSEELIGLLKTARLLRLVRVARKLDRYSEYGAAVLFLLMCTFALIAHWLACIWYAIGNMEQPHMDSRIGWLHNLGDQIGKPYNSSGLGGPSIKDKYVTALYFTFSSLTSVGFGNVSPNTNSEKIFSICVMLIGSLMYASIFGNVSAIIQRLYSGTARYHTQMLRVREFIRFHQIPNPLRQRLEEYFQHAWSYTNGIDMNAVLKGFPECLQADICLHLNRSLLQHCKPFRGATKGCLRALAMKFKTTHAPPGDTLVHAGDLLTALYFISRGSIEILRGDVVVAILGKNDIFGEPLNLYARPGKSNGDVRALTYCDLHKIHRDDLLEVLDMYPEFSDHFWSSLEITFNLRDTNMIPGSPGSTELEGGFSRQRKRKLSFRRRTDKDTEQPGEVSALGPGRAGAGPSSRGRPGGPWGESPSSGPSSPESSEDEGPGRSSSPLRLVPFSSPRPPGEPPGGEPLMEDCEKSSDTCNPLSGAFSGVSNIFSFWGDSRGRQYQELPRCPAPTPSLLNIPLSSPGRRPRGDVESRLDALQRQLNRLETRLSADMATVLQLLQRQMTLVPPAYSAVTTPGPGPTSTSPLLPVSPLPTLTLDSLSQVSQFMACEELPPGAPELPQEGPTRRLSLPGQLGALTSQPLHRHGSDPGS
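U2OS cells transduced with wild-type KCNH2 virus are loaded with FluxOr dye for 45 min, and thallium flux is measured in kinetic reads before and after stimulation buffer. Rate constants are normalized to DMSO controls.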
KB-V1 MDR tox = qHTS assay for MDR1-selective chemotherapeutics: Primary screen using the drug-selected MDR subline cells KB-V1 | KB-V1 MDR cells viability, CellTiter-Glo, 72 h | actives 3.4% (n = 400,000) | Potency, µM (titrated, usually from 46.1 µM), actives largely listed as cytotoxic; also: nearly all actives have a fitted effect of over 60% in size
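Compound-treated KB-V1 multidrug-resistant cells, 72 h, 37 degrees C; viability by CellTiter-Glo. Fitted qHTS curves give the values.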
MCF10A rerep = A quantitative high throughput screen for small molecules that induce DNA re-replication in MCF 10a normal breast cells. actives 2.9% (n = 350,000). MCF 10A DNA re-replication, Hoechst nuclear intensity, 48 h. Potency, µM (doses to about 46.1 µM), most hits filed as activators. AID 624296, 2012; also: nearly all actives have a fitted effect of over 50% in size
Large screens that a line does not name were inactive. Unless noted, calls follow the shape of the dose curve; as a rule, active = well fitted curve in the direction sought with a large enough effect; inconclusive = small, poorly fitted or top-dose-only effect, or another doubt; inactive = no such curve, though single readings can be large; an effect the other way counts as inactive or inconclusive.

CC1=CC(=O)c2ccccc2C1=O	none
Cn1c(=O)oc2cc(S(=O)(=O)NCCC(=O)NCc3ccc(F)cc3)ccc21	KB-V1 MDR tox inconclusive
Cn1cnnc1SCC(=O)Nc1ccc(Cl)cc1	none
O=C(NCCn1c(C(F)(F)F)nc2ccccc21)[C@H]1CCCN1c1nc(CN2CCCCC2)cs1	SW480 rerep inconclusive, MCF10A rerep inconclusive
Cc1ccc(-c2nnc(SCC(=O)N/N=C/c3ccc(C)s3)n2-c2ccccc2)cc1	SW480 rerep inconclusive, KB-3-1 cytotox inconclusive, KB-V1 MDR tox 20.6µM, MCF10A rerep 18.4µM
Cn1nnnc1SCc1nnc(-c2ccccc2Br)o1	none (no result: KCNH2 3.1 inh)
CC(C)(C)C(=O)CN1C2=NCCCN2c2ccccc21	KCNH2 3.1 inh inconclusive
CCc1ccc(NC(=O)CSc2nc3ncc(Br)cc3[nH]2)cc1	MCF10A rerep 12µM
Cc1cccc(C(=O)Nc2ccccc2C(=O)OCc2cc(=O)n3nc(C4CC4)sc3n2)c1	none (no result: SW480 rerep, KCNH2 3.1 inh, KCNH2 WT inh, MCF10A rerep)
COc1cc(C)c(/C=C/C(C)=C/C=C/C(C)=C/C(=O)O)c(C)c1C	MCF10A rerep 8.2µM
O=C(Nc1nc(-c2ccccn2)cs1)c1ccc(F)c(S(=O)(=O)N2CCOCC2)c1	SW480 rerep inconclusive, KB-3-1 cytotox inconclusive, KB-V1 MDR tox inconclusive
Cc1ccc(Cl)cc1N1CCN(C(=O)C2CCN(S(C)(=O)=O)CC2)CC1	none
COc1ccc(-n2ncc3c(N4CCN(Cc5ccccc5)CC4)ncnc32)cc1	SW480 rerep inconclusive, KB-3-1 cytotox inconclusive, KB-V1 MDR tox 13µM, MCF10A rerep 21µM (no result: KCNH2 3.1 inh)
COc1cc2c3nnc(-c4ccc(F)cc4)c-3cn(Cc3cccc(F)c3)c2cc1OC	SW480 rerep 6.51µM, KB-3-1 cytotox inconclusive, MCF10A rerep inconclusive
O=C(Nc1ccc(Cl)cc1C(F)(F)F)c1cc(S(=O)(=O)NCc2ccccc2)ccc1F	none (no result: SW480 rerep, KCNH2 3.1 inh, KCNH2 WT inh, MCF10A rerep)
COc1nc(OC)nc(N2CCC(C(=O)NCc3cccs3)CC2)n1	KB-V1 MDR tox 18.4µM
CC(=O)N1CCCc2ccc(NS(=O)(=O)c3ccccc3)cc21	SW480 rerep 6.5µM, KB-V1 MDR tox inconclusive
CCC(=Nc1ccccc1)C1=C(O)CCCC1=O	none
COc1ccc(C)cc1S(=O)(=O)N(C)CC(=O)NC1CCCC1	SW480 rerep inconclusive, KB-V1 MDR tox 11.6µM
COc1cccc(N(CC(=O)Nc2ccc3c(c2)OCO3)S(=O)(=O)c2ccccc2)c1	KB-V1 MDR tox 16µM
CCN(CC(=O)NCc1ccc(F)cc1)C(=O)/C=C/c1ccc(OC)c(S(=O)(=O)NC(C)C)c1	SW480 rerep 8.2µM, KB-3-1 cytotox 2.59µM, MCF10A rerep 1.84µM
COc1ccc(-c2nc(C)c(CCNC(=O)c3cccs3)s2)cc1	KB-V1 MDR tox 8.2µM (no result: SW480 rerep, KCNH2 3.1 inh, KCNH2 WT inh, MCF10A rerep)
Fc1cccc(F)c1-n1c(CN2CCOCC2)csc1=S	none
O=C(NCCc1ccccc1)c1ccc2c(c1)nc1n2CCOC1	none (no result: SW480 rerep, KCNH2 3.1 inh, KCNH2 WT inh, MCF10A rerep)
Cc1ccc(S(=O)(=O)N(C)c2ccc(OC(=O)c3cccs3)cc2)cc1	none
O=C(O)c1ccccc1C(=O)NC1Cc2ccccc2C1	none
COc1ccc[n+](CC(=O)c2ccc(F)cc2)c1	KB-3-1 cytotox inconclusive (no result: SW480 rerep, KCNH2 3.1 inh, KCNH2 WT inh, MCF10A rerep)
Cc1sc2ncnc(N3CCN(S(=O)(=O)c4ccccc4)CC3)c2c1C	KB-V1 MDR tox 7.3µM
CN(C)S(=O)(=O)c1ccc(Nc2nc(C3CC3)nc3c2nnn3Cc2ccccc2Cl)cc1	KB-3-1 cytotox 2.9µM, KB-V1 MDR tox inconclusive
CC1CCN(Cc2c(C(=O)N/N=C/c3ccc(OC(C)C)cc3)nnn2-c2nonc2N)CC1	KCNH2 3.1 inh -112, KB-3-1 cytotox inconclusive
COc1ccc(N(C(=O)CCl)C(C(=O)NCCc2ccccc2)c2cccs2)cc1 (configuration not stated)	SW480 rerep 3.26µM, KB-3-1 cytotox 7.31µM, KB-V1 MDR tox 18.4µM, MCF10A rerep inconclusive
C/C(=N/NC(=O)c1cccs1)c1ccc(NC(=O)COc2ccc(Cl)cc2)cc1	SW480 rerep inconclusive, KB-3-1 cytotox inconclusive, MCF10A rerep 5.2µM
CCOC(=O)Cc1csc(NC(=O)c2ccc(S(=O)(=O)N3CCCCC3)cc2)n1	KB-V1 MDR tox 15µM
O=[N+]([O-])c1ccc(Nc2nc(N/N=C/c3cccc(F)c3)nc(N3CCCC3)n2)cc1	MCF10A rerep inconclusive
OC(Cc1ccccc1)c1ncc(-c2ccc(Cl)cc2)[nH]1 (configuration not stated)	KB-3-1 cytotox inconclusive, KB-V1 MDR tox 12µM (no result: SW480 rerep, KCNH2 3.1 inh, KCNH2 WT inh, MCF10A rerep)
CCCCN(C=O)c1c(CC)nc2c(OCc3cccc(Cl)c3)cccn12	none (no result: SW480 rerep, KCNH2 3.1 inh, KCNH2 WT inh, MCF10A rerep)
CCOC(=O)C1(CCOC)CCN(Cc2ccc(COC)o2)CC1	none
CC(=O)Nc1nnc(-c2ccco2)o1	none
Cc1ccc(S(=O)(=O)CCC(=O)Nc2nnc(-c3cccs3)o2)cc1	SW480 rerep inconclusive, MCF10A rerep inconclusive
COc1ccc(CC(=O)N2CCc3cc(OC)c(OC)cc3C2COc2ccc(F)cc2)cc1 (configuration not stated)	KB-V1 MDR tox 7.3µM (no result: SW480 rerep, KCNH2 3.1 inh, KCNH2 WT inh, MCF10A rerep)
COc1cc(NC(=O)c2ccc(-c3cccc(F)c3)o2)ccc1NC(=O)c1ccccc1Cl	KCNH2 3.1 inh inconclusive
COc1ccc(-n2c(=O)c3ccccc3n(CC(=O)NCC3CCCO3)c2=O)cc1 (configuration not stated)	none
Cc1ccc(C)c(-n2cc(CNCCCn3cccn3)c(-c3ccccc3)n2)c1	SW480 rerep 16.4µM, MCF10A rerep inconclusive
O=C(Cc1cccs1)Nc1nc(-c2ccc(F)c(F)c2)cs1	KB-3-1 cytotox inconclusive, KB-V1 MDR tox inconclusive
CC(NC(=O)COC(=O)Cc1cccs1)c1ccc(F)cc1 (configuration not stated)	none
CCCSc1ccc(-c2nn(-c3ccccc3)cc2/C=C(/C#N)C(=O)NCCCOC)cc1	SW480 rerep 4.1µM, KB-V1 MDR tox inconclusive
CSc1nsc(SC)c1NC(=O)Nc1ccccc1C	KCNH2 3.1 inh -84.1
Cc1nc2ccc(NC(=S)N3CCCC3)cc2nc1C	MCF10A rerep 0.731µM
N#CCCn1cc(/C=C(\C#N)c2nc3ccccc3s2)c(-c2ccc(F)cc2)n1	none
COc1cc2c(cc1OC)C(COc1ccc([N+](=O)[O-])cc1)N(C(C)=O)CC2 (configuration not stated)	KB-3-1 cytotox 16µM, KB-V1 MDR tox inconclusive
Cn1c(SCc2nc3ccccc3[nH]2)nnc1-c1cccs1	KB-V1 MDR tox 21µM
COc1cc(-c2nnc3sc(C4CCCCC4)nn23)cc(OC)c1OC	KB-3-1 cytotox inconclusive, KB-V1 MDR tox 18µM, MCF10A rerep 21µM
Cc1cccc(/C=C(\c2nc3ccccc3[nH]2)S(=O)(=O)c2ccccc2)c1	SW480 rerep inconclusive, KB-3-1 cytotox 4.1µM, KB-V1 MDR tox 18µM, MCF10A rerep 5.8µM
O=C1/C(=C/c2ccccc2)CCC1C1CCCC1 (configuration not stated)	none
